According to PubChem BioAssay (EPA / NIEHS):
Values joined by “and” are separate entries in the source; they are usually repeats but may differ in a detail not shown here. Identical values can stand only once. Results filed as inconclusive are left out. Active and inactive are the calls of the source. Rule for the calls, unless noted: active = hit-call score of the fitted dose curve at least 0.9, where 1 is the maximum; inactive = score below 0.9.

What was measured:
[1] = CCTE_Deisenroth_AIME_96WELL_CTox_Inactive: Cytotoxicity Assessment (CTOX) in CCTE's 96-well Estrogen Receptor Transactivation Assay without AIME metabolic competence (metabolism negative), Deisenroth Lab (AID 2284029; active = hit-call score of the fitted dose curve at least 0.9, where 1 is the maximum)
How it was run: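 Chemicals (10-point series, 0.002-200 uM) were incubated 2 h with alginate-water microspheres lacking S9. The conditioned medium was then transferred onto VM7Luc4E2 cells for 24 h. Viability was measured by protease-substrate cleavage to a fluorescent probe, with loss of signal fitted bidirectionally; n≥4 experimental replicates.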

[2] = CCTE_Shafer_MEA_dev_firing_rate_mean: CCTE's Neural Network Formation Assay for Mean Firing Rate, Shafer Lab (AID 2284031);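 for AC50: curve fitted for loss of firing so AC50 reflects decreased mean firing rate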
How it was run: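 Primary rat cortical neurons on 48-well, 16-electrode MEAs (PEI-coated, laminin at plating), exposed from day 0 with compound renewed at DIV 5 and 9. Spikes recorded DIV 5, 7, 9, 12; well-mean firing rate collapsed to trapezoidal AUC, loss-of-signal vs DMSO.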

[3] = CCTE_Shafer_MEA_dev_per_burst_spike_percent: CCTE's Neural Network Formation Assay for Percent of Spikes in a Burst, Shafer Lab (AID 2284032);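 for AC50: fitted as a decrease in burst spike percentage below DMSO baseline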
How it was run: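 Rat primary cortical neurons on 16-electrode MEA wells, dosed from plating day 0 for 12 days with renewal on DIV 5 and 9; spikes-in-bursts percentage averaged over bursting electrodes, collapsed as AUC across days 5, 7, 9, 12; loss direction versus DMSO.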

[4] = CCTE_Shafer_MEA_dev_active_electrodes_number: CCTE's Neural Network Formation Assay for Number of Active Electrodes, Shafer Lab (AID 2284040; active = hit-call score of the fitted dose curve at least 0.9, where 1 is the maximum;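 for AC50: potency for loss of active electrodes versus DMSO so lower counts are hits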)
How it was run: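 Rat cortical primary cultures, 1.5 x 10^5 cells/well, PEI-coated MEA, laminin drop. Continuous exposure DIV 0–12; full media/compound change DIV 5, 9. Readout: electrodes with mean firing ≥5 spikes/min; AUC across days; loss vs DMSO.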

[5] = CCTE_Shafer_MEA_dev_burst_rate: CCTE's Neural Network Formation Assay for Burst Rate, Shafer Lab (AID 2284042);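 for AC50: potency for loss of burst rate below DMSO control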
How it was run: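 Rat primary cortical cultures on PEI/laminin MEA; compound from plating, re-dosed at DIV 5, 9 media change. Single-electrode bursts/recording length, well mean of active electrodes; AUC over DIV 5–12 recordings; loss-of-signal vs DMSO.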

[6] = CCTE_Shafer_MEA_dev_bursting_electrodes_number: CCTE's Neural Network Formation Assay for Number of Bursting Electrodes, Shafer Lab (AID 2284043; active = hit-call score of the fitted dose curve at least 0.9, where 1 is the maximum;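 for AC50: potency is for loss of bursting electrodes relative to DMSO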)
How it was run: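 Primary rat cortical neurons were cultured on PEI-coated 48-well MEA plates (16 electrodes/well) and exposed from plating through day 12, with compound renewed at feeds on DIV 5 and 9. Electrodes bursting ≥1 per 2 min were counted on DIV 5, 7, 9, 12; trapezoidal AUC taken.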

[7] = CCTE_Shafer_MEA_dev_per_burst_interspike_interval: CCTE's Neural Network Formation Assay for Burst Interspike Interval, Shafer Lab (AID 2284044);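 note: mean spike spacing inside bursts as AUC over recordings on days 5 7 9 12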;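 for AC50: potency for a decrease of within-burst interspike interval below DMSO level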
How it was run: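 Mean interspike interval within single-electrode bursts, averaged over bursting electrodes, from rat cortical cultures on MEA plates recorded on days 5, 7, 9 and 12. Continuous compound exposure from plating; trapezoidal AUC fitted downward relative to DMSO.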

[8] = CCTE_Shafer_MEA_dev_burst_duration_mean: CCTE's Neural Network Formation Assay for Mean Burst Duration, Shafer Lab (AID 2284045);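 for AC50: curve fitted for loss meaning shorter burst duration than DMSO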
How it was run: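 Primary rat cortical neurons on PEI-coated 16-electrode MEA wells, exposed from plating through day 12 with compound renewed at DIV 5 and 9; spontaneous activity recorded days 5, 7, 9, 12. Well-mean burst duration collapsed as trapezoidal AUC, fitted for loss versus DMSO.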

[9] = CCTE_Shafer_MEA_dev_interburst_interval_mean: CCTE's Neural Network Formation Assay for Mean Interburst Interval, Shafer Lab (AID 2284046);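 note: well-mean interburst interval of bursting electrodes as AUC over four recording days; curve fitted for decrease in interburst interval relative to DMSO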
How it was run: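 Rat cortical neurons, 1.5 x 10^5 cells/well, 48-well MEA; compound from day 0 through DIV 12, media and treatment renewed DIV 5/9. Recordings DIV 5, 7, 9, 12; well-mean interburst interval → trapezoidal AUC, loss direction vs DMSO.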

[10] = CCTE_Shafer_MEA_dev_inter_network_spike_interval_mean: CCTE's Neural Network Formation Assay for Mean Inter-network Spike Interval, Shafer Lab (AID 2284047);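 for AC50: potency for a decrease in mean inter-network spike interval below DMSO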
How it was run: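 Primary rat cortical neurons on PEI-coated 48-well MEAs (16 electrodes/well) were exposed from plating day 0 to DIV 12, with dosing renewed at DIV 5 and 9. Recordings at DIV 5, 7, 9, 12 were collapsed by trapezoidal AUC, loss-of-signal fit vs DMSO.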

[11] = CCTE_Shafer_MEA_dev_network_spike_number: CCTE's Neural Network Formation Assay for Number of Network Spikes, Shafer Lab (AID 2284048);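 note: synchronized bursts across electrodes counted on days 5 7 9 12 and integrated as AUC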;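 for AC50: fit as a loss of signal meaning fewer network spikes than DMSO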
How it was run: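 Primary rat cortical neurons were seeded at 1.5 x 10^5 cells/well on PEI-coated 16-electrode MEA wells with laminin, exposed from plating day 0, compound renewed at DIV 5 and 9. Network spikes were recorded on days 5, 7, 9, 12 and summarized as trapezoidal AUC versus DMSO.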

[12] = CCTE_Shafer_MEA_dev_network_spike_peak: CCTE's Neural Network Formation Assay for Mean Number of Electrodes in Network Spike, Shafer Lab (AID 2284049);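 for AC50: fitted for loss of signal meaning fewer electrodes in network spikes than DMSO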
How it was run: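 Continuous 12-day exposure of rat cortical cultures, starting at plating, on MEA plates. Endpoint: electrodes participating in network-spike peaks, AUC across DIV 5–12, DMSO as negative control.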

DIO2 (gene 1734) = test: CCTE_GLTED_hDIO2: CCTE's human Deiodinase 2 (DIO2) Inhibition Assay, Great Lakes Toxicology and Ecology Division (GLTED) Lab (AID 2284050; active = hit-call score of the fitted dose curve at least 0.9, where 1 is the maximum)
How it was run: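 Cell-free human DIO2 enzyme was incubated with test chemical for 3 h; iodide liberated from substrate was then quantified by the Sandell-Kolthoff reaction (absorbance), run in triplicate. Loss of signal versus DMSO baseline indicated inhibition.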

[13] = CCTE_Shafer_MEA_dev_spike_duration_mean: CCTE's Neural Network Formation Assay for Mean Spike Duration, Shafer Lab (AID 2284051);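 note: mean network spike duration pooled as area under curve over DIV 5 to 12 recordings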;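 for AC50: potency for a decrease in mean network spike duration versus DMSO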
How it was run: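 Rat cortical primary cultures, 48-well MEA (16 electrodes/well); compound from plating, renewed DIV 5, 9. Network spike duration (AxIS adaptive detector) recorded DIV 5/7/9/12, combined as trapezoidal AUC; loss direction vs DMSO.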

[14] = CCTE_Shafer_MEA_dev_network_spike_duration_std: CCTE's Neural Network Formation Assay for Standard Deviation of Network Spike Duration, Shafer Lab (AID 2284052);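 note: area under curve of spike duration SD across recording days 5 to 12; hits are decreases in network spike duration SD versus DMSO vehicle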
How it was run: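 Rat cortical cultures, 1.5 x 10^5 cells/well, exposed continuously from plating to DIV 12 with media/compound renewal at DIV 5, 9. Spontaneous activity recorded DIV 5/7/9/12, AxIS adaptive spike detector; AUC across days; negative direction vs DMSO.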

[15] = CCTE_Deisenroth_AIME_384WELL_CTox_Active: Cytotoxicity Assessment (CTOX) in CCTE's 384-well Estrogen Receptor Transactivation Assay with AIME metabolic competence (metabolism positive), Deisenroth Lab (AID 2284037; active = hit-call score of the fitted dose curve at least 0.9, where 1 is the maximum;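 note: chemicals first conditioned 2 h by alginate-bound induced rat liver S9 before cells; activity means signal loss indicating cell death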)
How it was run: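 VM7Luc4E2 breast cells received medium pre-incubated 2 h with chemical over alginate microspheres holding induced male Sprague Dawley rat liver S9; viability read 24 h later by protease-substrate fluorescence. Loss of signal, bidirectional fit, 0.002–200 uM.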

[16] = CCTE_Deisenroth_AIME_384WELL_CTox_Inactive: Cytotoxicity Assessment (CTOX) in CCTE's 384-well Estrogen Receptor Transactivation Assay without AIME metabolic competence (metabolism negative), Deisenroth Lab (AID 2284039; active = hit-call score of the fitted dose curve at least 0.9, where 1 is the maximum;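 note: cell viability via live-cell protease substrate cleaved to fluorescent probe; cells exposed 24 h to medium preincubated 2 h with alginate-water beads without S9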)
How it was run: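 VM7Luc4E2 human breast cells received conditioned medium from a 2 h incubation of chemical with alginate-water microspheres (no S9), then were exposed 24 h. Viability was read as protease-substrate cleavage to a fluorescent probe; loss of signal was fitted bidirectionally over 0.002–200 uM.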

[17] = target: Estrogen receptor (Homo sapiens) (UniProt P03372); test: CCTE_Deisenroth_AIME_384WELL_LUC_Active: CCTE's 384-well Estrogen Receptor Transactivation Assay with AIME metabolic competence (ERTA luciferase; metabolism positive), Deisenroth Lab (AID 2284030; active = hit-call score of the fitted dose curve at least 0.9, where 1 is the maximum)
Estrogen receptor (Homo sapiens), sequence (P03372 whole entry, looked up): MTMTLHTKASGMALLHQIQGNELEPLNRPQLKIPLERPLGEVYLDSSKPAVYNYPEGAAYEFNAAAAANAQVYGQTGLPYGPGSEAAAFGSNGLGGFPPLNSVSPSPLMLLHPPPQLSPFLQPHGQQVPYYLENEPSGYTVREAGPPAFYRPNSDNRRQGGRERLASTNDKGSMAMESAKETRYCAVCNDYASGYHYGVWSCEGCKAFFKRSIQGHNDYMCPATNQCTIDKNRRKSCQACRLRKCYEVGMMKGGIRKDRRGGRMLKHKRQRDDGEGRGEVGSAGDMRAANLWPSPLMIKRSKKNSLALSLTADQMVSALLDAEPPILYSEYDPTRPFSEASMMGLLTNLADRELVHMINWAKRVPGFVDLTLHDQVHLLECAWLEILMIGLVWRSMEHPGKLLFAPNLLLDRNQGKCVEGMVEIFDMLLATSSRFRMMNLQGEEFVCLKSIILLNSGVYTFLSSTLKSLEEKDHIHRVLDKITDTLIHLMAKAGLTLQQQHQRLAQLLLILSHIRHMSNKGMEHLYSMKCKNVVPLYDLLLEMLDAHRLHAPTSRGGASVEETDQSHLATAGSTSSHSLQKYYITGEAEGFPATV
How it was run: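 VM7Luc4E2 breast cells were given, for 24 hours, medium pre-incubated for 2 hours with parent chemical (0.002-200 uM, 10 concentrations) and alginate-encapsulated phenobarbital/beta-naphthoflavone-induced rat hepatic S9. Luciferase gain of signal was fitted against 17beta-estradiol; n=4 or more.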

[18] = target: Estrogen receptor (Homo sapiens) (UniProt P03372); test: CCTE_Deisenroth_AIME_384WELL_LUC_Inactive: CCTE's 384-well Estrogen Receptor Transactivation Assay without AIME metabolic competence (ERTA luciferase; metabolism negative), Deisenroth Lab (AID 2284038; active = hit-call score of the fitted dose curve at least 0.9, where 1 is the maximum;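 note: hits raise estrogen receptor luciferase signal so potencies reflect agonists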)
How it was run: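 Chemicals (10-point series, 0.002 - 200 uM) were incubated 2 hours with alginate-water microsphere lids lacking S9, then the conditioned medium was transferred to VM7Luc4E2 breast cells for 24 hour. Luciferase induction was read by bioluminescence, fitted upward relative to 17beta-estradiol.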

[19] = target: Estrogen receptor (Homo sapiens) (UniProt P03372); test: CCTE_Deisenroth_AIME_384WELL_LUC_Shift: CCTE's 384-well Estrogen Receptor Transactivation Assay with AIME metabolic competence data shift (ERTA luciferase; difference in metabolism positive and negative), Deisenroth Lab (AID 2284041);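 note: shift is response with S9 minus without S9 so positive means metabolism raised ER signal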
How it was run: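 Here, parent compounds undergo 2 h phase I metabolism by PB/BNF-induced rat S9 before 24 h transactivation in VM7Luc4E2 cells; the curve models S9-positive minus S9-negative response over a 10-point series.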

Measured: AC50

CC/C(=C(\c1ccccc1)c1ccc(OCCN(C)C)cc1)c1ccccc1
active: [1] 74.1 µM | [2] 0.0329 µM | [3] 1.98 µM | [4] 0.329 µM | [5] 0.122 µM | [6] 0.203 µM | [7] 0.307 µM | [8] 0.0304 µM | [9] 1.03 µM | [10] 0.0578 µM | [11] 1.87 µM | [12] 0.209 µM | DIO2 (gene 1734) 46.5 µM and 46.3 µM | [13] 0.35 µM | [14] 0.273 µM

C#C[C@]1(O)CC[C@H]2[C@@H]3CCc4cc(O)ccc4[C@H]3CC[C@@]21C
active: [1] 116 µM | [15] 77.6 µM | [16] 93.7 µM

CCCC1CCC(=O)CC1
inactive: [17] | [18] | [19]

C=CC(C)CCCC(C)(C)O (stereo unspecified)
inactive: [17] | [18] | [16] | [19]

CCCCC(CC)COC(=O)COc1ccc(Cl)cc1C (stereo unspecified)
not listed: [1] | DIO2 (gene 1734) | [15] | [16] | [17] | [18] | [19]
inactive: all other assays above

CCCCCCCCCCCCOCCOS(=O)(=O)O
active: [15] 147 µM | [16] 107 µM
inactive: [19]

C=C(C)C(=O)OCCC(C)OC(=O)C(=C)C (stereo unspecified)
active: DIO2 (gene 1734) 49.6 µM

O=C1OC2(c3ccc(O)cc3Oc3cc(O)ccc32)c2ccccc21
inactive: [18] | [19]

CCCCOCCOCCO
inactive: [17] | [18] | [16] | [19]

CCCC[N+](C)(CCCC)CCCC
inactive: [17] | [16] | [19]

O=C(OCc1ccccc1)c1ccccc1O
inactive: [17] | [15]
active: [18] 46.4 µM | [19] 37.2 µM

CCCO
inactive: [17] | [18] | [19]

CCC(=O)OC(C)(C)C1CC=C(C)CC1 (stereo unspecified)
inactive: [18] | [19]

O=C(c1ccc(OCCN2CCCCC2)cc1)c1c(-c2ccc(O)cc2)sc2cc(O)ccc12
active: DIO2 (gene 1734) 99.1 µM

[O-]/[N+](=N\O)c1ccccc1
active: [17] 72.8 µM | [18] 59 µM | [19] 81 µM

N#CCCNCCC#N
not listed: [1] | DIO2 (gene 1734) | [15] | [16] | [17] | [18] | [19]
inactive: all other assays above

CCCCOCCOCCOCCO
inactive: [17] | [18] | [19]

CC(C)Cc1ccc(C(C)C(=O)O)cc1 (stereo unspecified)
active: [6] 2.98 µM | [9] 0.962 µM | [12] 15 µM
not listed: [1] | DIO2 (gene 1734) | [15] | [16] | [17] | [18] | [19]
inactive: all other assays above

CCCCCCCCOC(=O)c1ccc(O)cc1
active: [18] 39.7 µM | [19] 36.3 µM | DIO2 (gene 1734) 92.9 µM
inactive: [17]

CCCCC/C=C\C=C\C(=O)OCC
active: DIO2 (gene 1734) 44.2 µM

CN(C)C(=O)Nc1ccccc1
inactive: [17] | [18] | [16] | [19]

[Na+]
inactive: [17] | [18] | [19]

N[C@@H](CCC(=O)O)C(=O)O
inactive: [2] | [3] | [5] | [6] | [7] | [8] | [9] | [10] | [12] | [13] | [14]
